Assay results from the supplement of paper PMC10849652.
Of roughly 7,900 targets only a part is listed; those with a hit were picked by preference. About 0.6% of all pairs of compound and target were hits.

What was measured:
Test in all cases: log2 fold change, soluble protein after heating vs DMSO (PISA); higher = thermal stabilisation; K562 cells, 10 uM, 30 min; active = over 0.2 and 3.5 SD of the protein, either way, in both replicates (recomputed)
[1] = target: ZC3H8 (UniProt Q8N5P1)
Method in brief: (§1)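 K562 cells at 2×10^6 cells/mL were treated with 10 μM compound for 30 min. Aliquots were heated for 3 min across 48°C-58°C, pooled, and extracted in PBS with 0.5% NP-40 at 4°C; soluble protein was the supernatant after 21,000xg for 90 min. Soluble protein was quantified by TMTpro 16plex LC-MS/MS with channel sums equalised, and reported as log2 fold change in thermal stability against DMSO controls, with values from duplicates.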

[2] = target: ZC3HC1 (UniProt Q86WB0)
Sequence of ZC3HC1 (Q86WB0 whole entry, looked up): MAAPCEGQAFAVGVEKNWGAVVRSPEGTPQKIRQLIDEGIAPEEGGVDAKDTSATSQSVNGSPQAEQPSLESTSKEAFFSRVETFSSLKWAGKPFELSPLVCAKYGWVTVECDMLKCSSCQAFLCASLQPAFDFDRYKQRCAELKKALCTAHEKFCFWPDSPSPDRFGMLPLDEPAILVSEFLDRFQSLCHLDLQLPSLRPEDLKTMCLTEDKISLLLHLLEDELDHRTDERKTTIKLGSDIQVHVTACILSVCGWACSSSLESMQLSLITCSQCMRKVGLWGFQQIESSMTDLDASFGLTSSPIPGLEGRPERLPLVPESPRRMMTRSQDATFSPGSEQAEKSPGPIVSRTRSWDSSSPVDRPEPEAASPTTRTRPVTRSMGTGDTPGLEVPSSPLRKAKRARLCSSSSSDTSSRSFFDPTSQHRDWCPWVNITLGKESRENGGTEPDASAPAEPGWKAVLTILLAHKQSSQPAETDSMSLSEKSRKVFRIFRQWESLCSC
Method in brief: as §1

[3] = target: ZCCHC17 (UniProt Q9NP64)
Sequence of ZCCHC17 (Q9NP64 whole entry, looked up): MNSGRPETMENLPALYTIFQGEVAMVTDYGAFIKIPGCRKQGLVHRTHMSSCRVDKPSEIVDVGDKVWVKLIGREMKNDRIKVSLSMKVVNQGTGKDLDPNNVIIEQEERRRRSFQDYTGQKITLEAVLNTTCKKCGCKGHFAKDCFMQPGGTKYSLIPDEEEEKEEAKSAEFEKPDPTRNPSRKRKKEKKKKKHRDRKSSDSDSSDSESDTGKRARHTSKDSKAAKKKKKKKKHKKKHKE
Method in brief: as §1

[4] = target: ZCCHC9 (UniProt Q8N567)
Sequence of ZCCHC9 (Q8N567 whole entry, looked up): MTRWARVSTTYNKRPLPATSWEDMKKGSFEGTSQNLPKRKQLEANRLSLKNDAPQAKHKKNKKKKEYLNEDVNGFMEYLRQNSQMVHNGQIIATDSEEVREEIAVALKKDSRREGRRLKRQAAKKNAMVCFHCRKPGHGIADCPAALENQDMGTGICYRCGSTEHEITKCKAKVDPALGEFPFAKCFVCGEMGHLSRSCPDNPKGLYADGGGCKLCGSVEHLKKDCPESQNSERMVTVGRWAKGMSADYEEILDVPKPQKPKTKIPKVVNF
Method in brief: as §1

[5] = target: ZDHHC17 (UniProt Q8IUH5)
Sequence of ZDHHC17 (Q8IUH5 whole entry, looked up): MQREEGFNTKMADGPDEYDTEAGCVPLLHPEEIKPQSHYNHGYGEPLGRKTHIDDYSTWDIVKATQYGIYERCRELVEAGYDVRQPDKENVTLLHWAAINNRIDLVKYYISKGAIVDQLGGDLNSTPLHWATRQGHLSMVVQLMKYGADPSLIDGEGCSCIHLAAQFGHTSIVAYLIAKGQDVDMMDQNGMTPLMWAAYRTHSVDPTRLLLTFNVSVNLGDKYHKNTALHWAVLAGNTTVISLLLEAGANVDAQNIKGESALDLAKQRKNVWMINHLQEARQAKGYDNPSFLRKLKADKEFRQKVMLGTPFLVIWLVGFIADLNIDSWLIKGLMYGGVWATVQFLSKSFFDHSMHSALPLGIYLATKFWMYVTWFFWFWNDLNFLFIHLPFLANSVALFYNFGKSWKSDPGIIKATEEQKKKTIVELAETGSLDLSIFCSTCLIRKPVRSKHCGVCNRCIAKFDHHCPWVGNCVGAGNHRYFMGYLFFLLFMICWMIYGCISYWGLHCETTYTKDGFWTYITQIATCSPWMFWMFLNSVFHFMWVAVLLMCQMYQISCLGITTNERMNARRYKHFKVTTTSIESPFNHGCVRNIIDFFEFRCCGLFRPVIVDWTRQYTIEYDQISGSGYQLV
Method in brief: as §1

[6] = target: ZDHHC20 (UniProt Q5W0Z9)
Sequence of ZDHHC20 (Q5W0Z9 whole entry, looked up): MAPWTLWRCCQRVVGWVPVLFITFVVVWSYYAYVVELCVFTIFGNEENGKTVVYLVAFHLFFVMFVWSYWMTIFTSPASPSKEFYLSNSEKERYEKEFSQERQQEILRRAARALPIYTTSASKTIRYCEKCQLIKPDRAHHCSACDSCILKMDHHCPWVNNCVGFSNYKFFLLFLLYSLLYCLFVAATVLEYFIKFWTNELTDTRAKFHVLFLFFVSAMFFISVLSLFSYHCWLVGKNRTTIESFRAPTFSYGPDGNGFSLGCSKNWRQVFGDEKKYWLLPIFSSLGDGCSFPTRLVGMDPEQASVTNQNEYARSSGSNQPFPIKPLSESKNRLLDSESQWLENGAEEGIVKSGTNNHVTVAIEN
Method in brief: as §1

[7] = target: ZDHHC5 (UniProt Q9C0B5)
Sequence of ZDHHC5 (Q9C0B5 whole entry, looked up): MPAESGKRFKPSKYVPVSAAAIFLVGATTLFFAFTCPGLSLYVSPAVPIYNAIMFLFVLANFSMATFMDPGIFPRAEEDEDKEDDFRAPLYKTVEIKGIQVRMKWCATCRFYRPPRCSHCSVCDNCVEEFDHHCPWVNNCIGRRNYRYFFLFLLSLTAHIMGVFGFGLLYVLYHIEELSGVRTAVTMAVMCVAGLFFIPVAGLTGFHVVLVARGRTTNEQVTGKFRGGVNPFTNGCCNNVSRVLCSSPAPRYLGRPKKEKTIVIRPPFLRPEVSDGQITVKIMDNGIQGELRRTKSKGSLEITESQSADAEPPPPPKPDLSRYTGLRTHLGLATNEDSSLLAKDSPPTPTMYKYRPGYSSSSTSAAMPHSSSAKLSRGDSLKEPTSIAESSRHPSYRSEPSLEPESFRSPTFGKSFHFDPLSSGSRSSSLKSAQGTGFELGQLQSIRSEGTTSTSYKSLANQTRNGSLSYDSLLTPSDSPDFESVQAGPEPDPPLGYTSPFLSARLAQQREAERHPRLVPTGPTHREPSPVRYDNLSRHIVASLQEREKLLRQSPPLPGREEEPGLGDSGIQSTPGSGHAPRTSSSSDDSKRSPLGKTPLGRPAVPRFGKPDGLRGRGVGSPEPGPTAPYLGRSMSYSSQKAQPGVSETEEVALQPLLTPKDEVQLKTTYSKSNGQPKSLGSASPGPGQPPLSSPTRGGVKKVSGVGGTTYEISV
Method in brief: as §1

[8] = target: ZDHHC7 isoform 2 (UniProt Q9NXF8)
Sequence of ZDHHC7 isoform 2 (Q9NXF8 whole entry, looked up, canonical isoform): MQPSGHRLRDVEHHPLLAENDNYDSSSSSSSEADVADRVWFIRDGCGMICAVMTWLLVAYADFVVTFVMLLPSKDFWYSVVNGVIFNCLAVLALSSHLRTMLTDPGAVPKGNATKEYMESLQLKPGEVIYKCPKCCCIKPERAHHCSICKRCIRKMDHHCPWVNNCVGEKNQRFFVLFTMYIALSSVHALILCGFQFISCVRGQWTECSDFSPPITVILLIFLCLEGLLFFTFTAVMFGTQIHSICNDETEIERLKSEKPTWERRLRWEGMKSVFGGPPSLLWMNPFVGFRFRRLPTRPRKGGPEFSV
Method in brief: as §1

[9] = target: ZDHHC6 (UniProt Q9H6R6)
Sequence of ZDHHC6 (Q9H6R6 whole entry, looked up): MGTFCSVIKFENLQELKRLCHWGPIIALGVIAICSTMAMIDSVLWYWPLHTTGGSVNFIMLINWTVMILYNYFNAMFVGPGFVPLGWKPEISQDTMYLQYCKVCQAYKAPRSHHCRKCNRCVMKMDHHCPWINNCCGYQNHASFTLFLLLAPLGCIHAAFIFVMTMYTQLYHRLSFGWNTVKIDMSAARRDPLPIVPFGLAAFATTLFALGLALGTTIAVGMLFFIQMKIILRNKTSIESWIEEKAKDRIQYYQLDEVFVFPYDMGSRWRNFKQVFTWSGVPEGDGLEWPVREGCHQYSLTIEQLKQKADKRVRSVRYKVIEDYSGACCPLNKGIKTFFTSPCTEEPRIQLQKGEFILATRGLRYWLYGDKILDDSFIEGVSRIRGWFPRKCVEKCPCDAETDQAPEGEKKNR
Method in brief: as §1

Measured: log2 fold change

Sequence of ZC3H8 (Q8N5P1 whole entry, looked up): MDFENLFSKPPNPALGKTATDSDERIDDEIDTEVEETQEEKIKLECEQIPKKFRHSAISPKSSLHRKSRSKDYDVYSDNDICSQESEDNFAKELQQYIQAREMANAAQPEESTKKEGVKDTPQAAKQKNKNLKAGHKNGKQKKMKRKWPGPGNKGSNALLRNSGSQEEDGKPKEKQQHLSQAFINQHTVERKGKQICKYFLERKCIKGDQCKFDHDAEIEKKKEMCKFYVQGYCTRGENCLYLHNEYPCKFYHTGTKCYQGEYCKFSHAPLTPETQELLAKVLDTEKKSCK

CNC(=O)c1ccc(Nc2ncc(C(F)(F)F)c(NCc3nccnc3N(C)S(C)(=O)=O)n2)cc1 [defactinib]
inactive: [1] 0.228 | [2] -0.227 | [3] 0.149 | [4] 0.216 | [5] -0.007 | [6] -0.231 | [7] -0.097 | [8] 0.001

O=C(O)c1ccc2c(c1)nc(Nc1cccc(Cl)c1)c1ccncc12 [silmitasertib]
inactive: [1] 0.035 | [2] 0.06 | [4] 0.095 | [5] 0.025 | [6] 0.08 | [7] 0.101

CCCc1cc(C)[nH]c(=O)c1CNC(=O)c1cc(-c2ccnc(N3CCN(C)CC3)c2)cc2c1cnn2C(C)C
inactive: [1] -0.027 | [2] 0.029 | [4] 0.057 | [5] -0.061 | [6] -0.079 | [7] 0.095

CC[C@@H]1C(=O)N(C)c2cnc(Nc3ccc(C(=O)NC4CCN(C)CC4)cc3OC)nc2N1C1CCCC1
inactive: [1] 0.181 | [2] -0.163 | [4] 0.246 | [5] -0.009 | [6] 0.031 | [7] 0.035 | [9] -0.114 | [8] 0.083

COc1cccc2cc(-c3nc([C@H]4CC[C@H](C(=O)O)CC4)n4ncnc(N)c34)[nH]c12
inactive: [1] -0.02 | [2] 0.032 | [4] -0.121 | [5] 0.003 | [6] 0.11 | [7] -0.007

O=C(CCCCCCNC(=O)c1cnc(N(c2ccccc2)c2ccccc2Cl)nc1)NO [citarinostat]
inactive: [1] -0.059 | [2] 0.125 | [4] -0.161 | [5] -0.17 | [6] -0.028 | [7] -0.022 | [9] 0.149 | [8] -0.037

FC(F)(F)c1ccc(/C=C/c2nc(COc3ccc(CCCCn4ccnn4)cc3)co2)cc1 [mubritinib]
inactive: [1] -0.102 | [2] -0.049 | [4] -0.087 | [5] 0.051 | [6] 0.03 | [7] 0.025

COC(=O)N[C@@H](C)CNc1nccc(-c2cn(C(C)C)nc2-c2cc(Cl)cc(NS(C)(=O)=O)c2F)n1 [encorafenib]
inactive: [1] -0.01 | [2] 0.05 | [4] 0.002 | [5] -0.015 | [6] -0.058 | [7] -0.028 | [9] 0.006 | [8] -0.043

NC(=O)Nc1cc(-c2cccc(F)c2)sc1C(=O)N[C@H]1CCCNC1
inactive: [1] 0.025 | [2] -0.016 | [3] -0.064 | [4] -0.11 | [5] 0.084 | [6] -0.219 | [7] -0.081

Nc1ccccc1NC(=O)c1ccc(CNC(=O)OCc2cccnc2)cc1 [entinostat]
inactive: [1] -0.141 | [2] 0.1 | [3] 0.081 | [4] -0.112 | [5] -0.047 | [6] 0.045 | [7] -0.034

CS(=O)(=O)CCNCc1ccc(-c2ccc3ncnc(Nc4ccc(OCc5cccc(F)c5)c(Cl)c4)c3c2)o1 [lapatinib]
inactive: [1] 0 | [2] 0 | [4] 0.028 | [5] -0.022 | [6] 0.063 | [7] -0.072 | [9] -0.031 | [8] 0.034

Cn1cncc1[C@@](N)(c1ccc(Cl)cc1)c1ccc2c(c1)c(-c1cccc(Cl)c1)cc(=O)n2C [tipifarnib]
inactive: [1] 0.043 | [2] -0.183 | [4] 0.113 | [5] 0.032 | [6] -0.014 | [7] 0.013 | [9] 0.086 | [8] -0.047

Cc1cc(Nc2cc(CN3CCOCC3)c3nc(C)c(Cc4ccc(Cl)cc4F)n3n2)n[nH]1 [gandotinib]
inactive: [1] 0.15 | [2] -0.157 | [4] 0.265 | [5] 0.052 | [6] 0.018 | [7] -0.041 | [9] -0.018 | [8] 0.034

NC1(c2ccc(-c3nc4ccn5c(=O)[nH]nc5c4cc3-c3ccccc3)cc2)CCC1
inactive: [1] 0.181 | [2] -0.091 | [4] 0.218 | [5] -0.06 | [6] -0.027 | [7] -0.027

CNCc1ccc(-c2[nH]c3cc(F)cc4c3c2CCNC4=O)cc1 [rucaparib]
inactive: [1] 0.19 | [2] -0.047 | [4] 0.4 | [5] -0.034 | [6] 0.115 | [7] 0.086 | [9] 0.176 | [8] -0.067
